# Reference: PubChem BioAssay AID1159580 (chemical genetic matrix, 2015)
# Values joined by “and” are separate entries in the source; they are usually repeats but may differ in a detail not shown here. Identical values can stand only once. Hit rate of the full screen: of about 5,500 compounds, about 2,000 (36%) were called active. Another 18% or so got no clear call; they are omitted. The list shows a part of the results. Unmarked numbers belong to inactive results. No stated cut-off is given here; in the data, active means normalized growth mostly below about 0.91 (no sharp cut-off); inconclusive means no clear call, values can overlap the other calls; inactive means mostly above about 0.92.
# Experiment: chemical genetic growth profiling, strain panel (AID 1159580);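 further: tested at 20 µM; growth read once vehicle control cultures reached saturation at 30 °C; 1 = growth at the plate median or of vehicle wells; lower values mean less growth of the strain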
# Settings: S. cerevisiae deletion strains, growth OD
compound,measurement,setting,value
CC(=O)Oc1cc(C)c2c(c1C(OC(C)=O)OC(C)=O)Oc1c(c(C)c(OC(C)=O)c3c1C(OC(C)=O)OC3=O)OC2=O (stereo not given),normalized growth,"locus YAL013W, strain DEP1, hits give low values",0.98
same,normalized growth,"locus YBR021W, strain FUR4, hits give low values",1.01
same,normalized growth,"locus YBR229C, strain ROT2, hits give low values",0.989
same,normalized growth,"locus YCL029C, strain bik1, hits give low values",0.98
same,normalized growth,"locus YDL035C, strain GPR1, hits give low values",1.03
same,normalized growth,"locus YDL074C, strain BRE1, hits give low values",0.998
same,normalized growth,"locus YDL101C, strain DUN1, hits give low values",0.983
same,normalized growth,"locus YDL134C, strain PPH21, hits give low values",0.983
same,normalized growth,"locus YDL185W, strain tfp1, hits give low values",0.965
same,normalized growth,"locus YDL192W, strain arf1, hits give low values",1.01
same,normalized growth,"locus YDR101C, strain arx1, hits give low values",1.03
same,normalized growth,"locus YDR162C, strain NBP2, hits give low values",0.998
same,normalized growth,"locus YDR318W, strain mcm21, hits give low values",0.98
same,normalized growth,"locus YDR388W, hits give low values",0.982
same,normalized growth,"locus YDR502C, strain sam2, hits give low values",0.968
same,normalized growth,"locus YEL061C, strain CIN8, hits give low values",0.985
same,normalized growth,"locus YER110C, hits give low values",0.97
same,normalized growth,"locus YER155C, strain BEM2, hits give low values",1.01
same,normalized growth,"locus YER167W, strain BCK2, hits give low values",0.995
same,normalized growth,"locus YGL078C, strain dbp3, hits give low values",0.973
same,normalized growth,"locus YGL086W, strain mad1, hits give low values",0.995
same,normalized growth,"locus YGL248W, strain PDE1, hits give low values",0.967
same,normalized growth,"locus YGR135W, strain pre9, hits give low values",0.952
same,normalized growth,"locus YGR252W, strain gcn5, hits give low values",1.06
same,normalized growth,"locus YHR030C, strain SLT2, hits give low values",0.952
same,normalized growth,"locus YHR079C, strain IRE1 (second series), hits give low values",0.983
same,normalized growth,"locus YHR079C, strain IRE1, hits give low values",0.93
same,normalized growth,"locus YHR094C, strain hxt1, hits give low values",0.978
same,normalized growth,"locus YHR129C, strain ARP1, hits give low values",0.983
same,normalized growth,"locus YHR200W, strain rpn10, hits give low values",0.988
same,normalized growth,"locus YIL066C, strain RNR3, hits give low values",0.983
same,normalized growth,"locus YIL073C, strain SPO22, hits give low values",1.02
same,normalized growth,"locus YIL125W, strain kgd1, hits give low values",0.978
same,normalized growth,"locus YIR030C, strain dcg1, hits give low values",0.964
same,normalized growth,"locus YJL095W, strain BCK1, hits give low values",0.988 and 0.963
same,normalized growth,"locus YJL134W, strain LCB3, hits give low values",0.985
same,normalized growth,"locus YJL168C, strain set2, hits give low values",0.991
same,normalized growth,"locus YJL187C, strain SWE1 (second series), hits give low values",0.961
same,normalized growth,"locus YJR066W, strain TOR1, hits give low values",0.889
same,normalized growth,"locus YKL009W, strain mrt4, hits give low values",1
same,normalized growth,"locus YKL068W, hits give low values",0.969
same,normalized growth,"locus YKL085W, strain MDH1 (second series), hits give low values",0.97
same,normalized growth,"locus YKL085W, strain MDH1, hits give low values",0.97
same,normalized growth,"locus YKR001C, strain vps1, hits give low values",1
same,normalized growth,"locus YLR039C, strain RIC1, hits give low values",0.943
same,normalized growth,"locus YLR058C, strain SHM2, hits give low values",0.993
same,normalized growth,"locus YLR102C, strain apc9, hits give low values",0.974
same,normalized growth,"locus YLR113W, strain HOG1, hits give low values",0.832 (active)
same,normalized growth,"locus YLR268W, strain sec22, hits give low values",1.01
same,normalized growth,"locus YLR342W, strain FKS1 (second series), hits give low values",1.06
same,normalized growth,"locus YLR371W, strain rom2, hits give low values",0.998
same,normalized growth,"locus YLR418C, strain cdc73, hits give low values",0.989
same,normalized growth,"locus YML016C, strain PPZ1, hits give low values",0.971
same,normalized growth,"locus YML032C, strain rad52, hits give low values",0.997
same,normalized growth,"locus YML124C, strain tub3, hits give low values",0.968
same,normalized growth,"locus YMR078C, strain ctf18, hits give low values",0.978
same,normalized growth,"locus YMR223W, strain ubp8, hits give low values",0.989
same,normalized growth,"locus YMR263W, strain SAP30, hits give low values",0.982
same,normalized growth,"locus YMR307W, strain GAS1, hits give low values",1.02
same,normalized growth,"locus YNL067W, strain RPL9B, hits give low values",0.983
same,normalized growth,"locus YNL128W, strain TEP1, hits give low values",0.99
same,normalized growth,"locus YNL183C, strain NPR1, hits give low values",0.911
same,normalized growth,"locus YNL233W, strain BNI4, hits give low values",0.973
same,normalized growth,"locus YNL250W, strain rad50, hits give low values",0.921
same,normalized growth,"locus YNL271C, strain bni1, hits give low values",0.968
same,normalized growth,"locus YNL298W, strain CLA4, hits give low values",0.967
same,normalized growth,"locus YNL307C, strain MCK1, hits give low values",0.974
same,normalized growth,"locus YNR052C, strain pop2, hits give low values",0.961
same,normalized growth,"locus YOL012C, strain htz1",0.831
same,normalized growth,"locus YOL147C, strain pex11, hits give low values",0.99
same,normalized growth,"locus YOR061W, strain CKA2, hits give low values",0.982
same,normalized growth,"locus YOR069W, strain VPS5, hits give low values",0.974
same,normalized growth,"locus YOR136W, strain idh2, hits give low values",1
same,normalized growth,"locus YOR144C, strain elg1, hits give low values",0.978
same,normalized growth,"locus YOR184W, strain ser1, hits give low values",1.05
same,normalized growth,"locus YOR231W, strain MKK1, hits give low values",0.942
same,normalized growth,"locus YOR316C, strain cot1, hits give low values",0.978
same,normalized growth,"locus YPL055C, strain LGE1, hits give low values",1.05
same,normalized growth,"locus YPL241C, strain CIN2, hits give low values",0.989
same,normalized growth,"locus YPL256C, strain CLN2, hits give low values",0.892
same,normalized growth,"locus YPR119W, strain clb2, hits give low values",0.981
same,normalized growth,"locus YPR141C, strain kar3, hits give low values",0.956
same,normalized growth,"locus YPR163C, strain tif3, hits give low values",0.974
same,normalized growth,"locus YPR167C, strain met16, hits give low values",0.979
same,normalized growth,"strain wtn01, hits give low values",1.04
